A selection: hits, their analogues and other compounds. The true share with any hit is near 31%.
CYP2C9 inhib – inhibitors of human CYP2C9. CYP2C9 Supersomes, luciferin-H conversion, luminescence. inhibition, % at 5 µM. 20% of 96,000 active. AID 777. P11712;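 active = blocking of liver enzyme CYP2C9 beyond about 50% at 5 µM, limit read from the data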
CYP2C19 inh – human CYP2C19 inhibition; P33261; CYP2C19 Supersomes, luciferin-H EGE luminescence, 30 min; inhibition, % at 5 µM; 21% of 96,000 active; AID 778;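 active = CYP2C19 inhibition above a set limit at 5 µM in the primary screen, cut at about 50% in these data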
Target sequence (P33261 whole entry, looked up): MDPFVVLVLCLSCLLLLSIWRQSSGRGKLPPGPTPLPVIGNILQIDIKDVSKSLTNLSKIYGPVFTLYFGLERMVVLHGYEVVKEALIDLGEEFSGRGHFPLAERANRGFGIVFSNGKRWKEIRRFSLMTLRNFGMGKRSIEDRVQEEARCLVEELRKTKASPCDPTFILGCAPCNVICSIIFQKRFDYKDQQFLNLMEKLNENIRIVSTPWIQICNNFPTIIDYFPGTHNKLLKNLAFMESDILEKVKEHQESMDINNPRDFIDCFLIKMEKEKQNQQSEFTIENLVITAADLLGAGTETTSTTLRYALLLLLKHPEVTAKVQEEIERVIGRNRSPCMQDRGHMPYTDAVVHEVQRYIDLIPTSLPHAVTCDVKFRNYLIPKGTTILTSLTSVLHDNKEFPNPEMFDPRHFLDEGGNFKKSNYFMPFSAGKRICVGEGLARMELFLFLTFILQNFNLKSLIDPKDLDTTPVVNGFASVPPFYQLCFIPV
CYP2C9 activ – increases human cytochrome P450 2C9 activity; P11712; recombinant CYP2C9, luciferin-H conversion, luminescence; active compounds read high; factor 1 = untreated enzyme, 0 = blocked; activation factor at 5 µM; 1.4% of 96,000 active; AID 1024;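 active = activation factor of 2 or more for CYP2C9 at a 5 µM dose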
CYP2C19 act – increases human CYP2C19 enzyme activity. AID 1025. activation factor at 5 µM. P33261. 96,000 tested, under 10 active. recombinant CYP2C19, luciferin-H EGE luminescence; active compounds read high; 0 = fully inhibited enzyme, 1 = untreated enzyme;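 active = activation factor of at least 2 at 5 µM in the primary screen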
Hits are given with their value; 0 = inactive.

SMILES | CYP2C9 inhib | CYP2C19 inh | CYP2C9 activ | CYP2C19 act
C1=C(CCNCC2CCCCC2)CCCC1 | 0 | 88.2 | 0 | 0
CCn1cc(/C=N/NS(=O)(=O)c2ccc(OC)cc2)c(C)n1 | 69 | 87 | 0 | 0
COc1ccccc1-c1nc(-c2ccncc2)no1 | 0 | 89 | 0 | 0
CCn1c(SCC(=O)Nc2ccccc2C(=O)OC)nc2c1c(=O)n(C)c(=O)n2C | 0 | 0 | 0 | 0
COC(=O)C(O)(NC(=O)NC(C)=O)C(F)(F)F (configuration not stated) | 0 | 0 | 0 | 0
N#Cc1c(N)nc(SCC(=O)NCc2ccc3c(c2)OCO3)c(C#N)c1-c1cccs1 | 74 | 0 | 0 | 0
N#Cc1cc(-c2ccccc2)nnc1Oc1ccccc1Cl | 0 | 0 | 0 | 0
COc1cc(CNCCCN2CCOCC2)cc(Br)c1OCC(=O)N1CCCCC1 | 0 | 0 | 0 | 0
COc1cccc(Oc2nc3ncn(Cc4ccccc4)c3c(=O)n2C)c1 | 0 | 0 | 0 | 0
Cc1cc([N+](=O)[O-])c(C(C)(C)C)cc1N | 0 | 89 | 0 | 0
CCn1cnc2cc(NS(=O)(=O)c3ccc(C)cc3)ccc21 | 84.0 | 88.7 | 0 | 0
COc1ccccc1C(=O)Nc1ccc2c(c1)nc1n2CCSC1 | 0 | 0 | 2 | 0
CC(=O)c1c(N2CCN(C(=O)c3ccco3)CC2)nc(=S)n(-c2ccccc2)c1C | 0 | 0 | 0 | 0
Cc1ccc(OCCCNCCO)c(Br)c1 | 0 | 0 | 0 | 0
CCc1ccc2oc(=O)cc(CN3CCN(c4ccc(F)cc4)CC3)c2c1 | 0 | 52 | 0 | 0
CC(=O)Nc1cc(S(=O)(=O)Nc2cccc(C)c2)c(C)cc1C | 0 | 64.9 | 0 | 0
CC(=O)N1CCCc2cc(S(=O)(=O)CCC(=O)N3CCN(c4cccc(C)c4)C(C)C3)ccc21 (configuration not stated) | 0 | 58 | 0 | 0
CC(C)c1nc(C#N)c(NCCCn2ccnc2)o1 | 91 | 100 | 0 | 0
Cc1ccccc1OCC(=O)N/N=C/c1cc2ccccc2nc1Cl | 0 | 0 | 0 | 0
CCCc1nnc(NC(=O)NCCN2C(=O)C3C4C=CC(C4)C3C2=O)s1 (configuration not stated) | 0 | 0 | 0 | 0
COc1ccc(CNC(=O)C2CC(c3cccc([N+](=O)[O-])c3)=NO2)cc1 (configuration not stated) | 0 | 0 | 0 | 0
Cn1nc([N+](=O)[O-])nc1Oc1ccc2ccccc2c1 | 0 | 0 | 0 | 0
Cc1cccc(N(CC(=O)N/N=C/c2cc([N+](=O)[O-])ccc2Cl)S(C)(=O)=O)c1C | 0 | 53 | 0 | 0
Cc1cccc(C(=O)Nc2nc(C)c(C(=O)Nc3ccc4c(c3)CCC4)s2)c1 | 57.7 | 0 | 0 | 0
NC(=O)C[C@@H]1N[C@]2(C(=O)Nc3ccccc32)[C@@H]2C(=O)N(C3CCCCC3)C(=O)[C@H]12 | 0 | 0 | 0 | 0
SMILES | CYP2C9 inhib | CYP2C19 inh | CYP2C9 activ | CYP2C19 act
C=CCc1c(C)nc(SCC(=C)C)[nH]c1=O | 0 | 55 | 0 | 0
CCCCn1nnnc1SCC(=O)NCc1ccco1 | 0 | 0 | 0 | 0
COc1ccc(CNc2oc(COc3ccc(Cl)cc3)nc2C#N)cc1 | 0 | 0 | 0 | 0
COc1cc(/C=C2\SC(=S)N(Nc3ncc(C(F)(F)F)cc3Cl)C2=O)ccc1O | 52.0 | 53.5 | 0 | 0
CCCCN(CC)C(=O)Cn1c(=O)sc2ccccc21 | 0 | 0 | 0 | 0
CC(=O)Nc1ccccc1NC(=O)C(F)(F)F | 0 | 0 | 0 | 0
CC(=O)Nc1cccc(-c2nnc(-c3ccccc3)o2)c1 | 0 | 0 | 0 | 0
O=C(NCCOc1ccc(Cl)cc1)C1CC(=O)N(c2ccc(F)cc2)C1 (configuration not stated) | 0 | 0 | 0 | 0
O=C(COC(=O)Cn1cnc2ccccc21)NCCC1=CCCCC1 | 0 | 0 | 0 | 0
O=C(CN1CCN(C2CCCCC2)CC1)NCCC1=CCCCC1 | 0 | 0 | 0 | 0
CCNc1nc2c(c(=O)[nH]c(=O)n2C)n1Cc1ccc(F)cc1 | 0 | 0 | 0 | 0
Cc1ccc(-c2nc3ncccn3c2Nc2ccc3c(c2)OCCO3)o1 | 52.6 | 0 | 0 | 0
CC1=C(C#N)C(Nc2ccc(C)cn2)(C(F)(F)F)C(=O)N1 (configuration not stated) | 0 | 89 | 0 | 0
CCc1ccccc1NC(=O)CSc1nc2ccccc2n1CC(=O)N(C)C | 56 | 79 | 0 | 0
CC1CC(C)CN(C(=O)c2ccc3c(c2NCCO)C(=O)c2ccccc2C3=O)C1 (configuration not stated) | 95 | 94 | 0 | 0
COc1cccc(-n2nnnc2SCC(=O)c2ccc(NC(C)=O)cc2)c1 | 0 | 0 | 0 | 0
O=S(=O)(NCCc1csc(-c2ccccc2)n1)c1ccc2c(c1)OCCO2 | 0 | 89 | 0 | 0
O=C(NCc1ccccc1Cl)c1cnc2n(c1=O)CCS2 | 0 | 64 | 0 | 0
COc1ccc(N(C(=O)C(C)C)S(=O)(=O)c2ccc(Cl)cc2)cc1 | 88 | 97 | 0 | 0
Cc1cc2cc(CCNC(=O)CC(C)(C)C)c(=O)[nH]c2cc1C | 0 | 0 | 0 | 0
CC(=O)Nc1ccccc1C(=O)N1CC(C)OC(C)C1 (configuration not stated) | 0 | 0 | 0 | 0
CCOC(=O)C(NC(C)=O)C(OC(C)=O)c1cccc([N+](=O)[O-])c1 (configuration not stated) | 0 | 0 | 0 | 0
CCOC(=O)C(NC(=O)c1ccccc1)(N1CCOCC1)C(F)(F)F (configuration not stated) | 0 | 0 | 0 | 0
Cc1ccc(S(=O)(=O)N2C(=O)C(c3ccccc3)SC2=Nc2ccccc2)cc1 (configuration not stated) | 0 | 0 | 0 | 0
Cn1c(-c2ccccc2)cnc1SCc1nc2ccccc2c(=O)[nH]1 | 0 | 99.6 | 0 | 0
SMILES | CYP2C9 inhib | CYP2C19 inh | CYP2C9 activ | CYP2C19 act
O=C(NCC1COc2ccccc2O1)C1CCCN(S(=O)(=O)c2cccc3cccnc23)C1 (configuration not stated) | 0 | 75 | 0 | 0
CCCCCCCOc1ccc(OC(=O)c2ccncc2)cc1 | 0 | 0 | 0 | 0
Cc1c(S(=O)(=O)N2CCc3ccccc3C2)c(=O)n(C)c(=O)n1C | 0 | 0 | 0 | 0
N#CC1=C(N)NC(SCC(=O)Nc2ccccc2)=C(C#N)C12CCCC2 | 94.6 | 98.8 | 0 | 0
O=C(CCc1ccccc1)Nc1ccc(F)cc1F | 0 | 59.9 | 0 | 0
COc1ccc2c(c1)CC(C1(O)C(=O)N(C)c3ccccc31)C2=O (configuration not stated) | 0 | 77.4 | 0 | 0
Cn1c(N)c(C(=O)COC(=O)c2ccc3c(c2)OCCO3)c(=O)n(C)c1=O | 0 | 0 | 0 | 0
CNS(=O)(=O)c1ccc(Oc2ccc(S(=O)(=O)NC)cc2)cc1 | 0 | 0 | 0 | 0
CC(Oc1ccc(Cl)cc1Cl)c1nc(-c2ccc(NC(=O)c3ccco3)cc2)no1 (configuration not stated) | 54 | 0 | 0 | 0
O=S(=O)(NCc1csc(-c2cccnc2)n1)c1ccc2c(c1)OCCO2 | 0 | 57 | 0 | 0
CCCn1c(=O)c(F)cn(Cc2ccc(OC)c([N+](=O)[O-])c2)c1=O | 0 | 0 | 0 | 0
CCN1CCN(C(c2ccc(F)cc2)c2nnnn2Cc2cccs2)CC1 (configuration not stated) | 0 | 0 | 0 | 0
O=C(O)Cn1nnnc1SCC(=O)Nc1ccc(OC(F)(F)F)cc1 | 0 | 0 | 0 | 0
CCc1ccc(CNC(=O)CN2C(=O)COc3ccccc32)cc1 | 0 | 72.3 | 0 | 0

From PubChem BioAssay
